# PubChem BioAssay AID1159580 (chemical genetic matrix, 2015)
# Screen size: about 5,500 compounds; about 2,000 (36%) were called active. Roughly 18% stayed inconclusive and do not appear here. The list shows a part of the results. Unmarked numbers belong to inactive results. No stated cut-off is given here; in the data, active means normalized growth mostly below about 0.91 (no sharp cut-off); inconclusive means no clear call, values can overlap the other calls; inactive means mostly above about 0.92.
# Assay: chemical genetic growth profiling, strain panel (AID 1159580);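 further: tested at 20 µM; growth read once vehicle control cultures reached saturation at 30 °C; 1 = growth at the plate median or of vehicle wells; lower values mean less growth of the strain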
# Conditions: S. cerevisiae deletion strains, growth OD
# [1] = locus YAR019C, strain CDC15, active compounds read low
# [2] = locus YBL105C, strain PKC1, active compounds read low
# [3] = locus YBR135W, strain CKS1, active compounds read low
# [4] = locus YBR136W, strain MEC1, active compounds read low
# [5] = locus YBR160W, strain CDC28, active compounds read low
# [6] = locus YDL017W, strain CDC7, active compounds read low
# [7] = locus YDL028C, strain MPS1, active compounds read low
# [8] = locus YDL101C, strain DUN1, active compounds read low
# [9] = locus YDL108W, strain KIN28, active compounds read low
# [10] = locus YDL132W, strain cdc53, active compounds read low
# [11] = locus YDL214C, strain PRR2, active compounds read low
# [12] = locus YDR052C, strain DBF4, active compounds read low
# [13] = locus YDR054C, strain cdc34, active compounds read low
# [14] = locus YDR226W, strain ADK1, active compounds read low
# [15] = locus YDR477W, strain SNF1, active compounds read low
# [16] = locus YER123W, strain YCK3, active compounds read low
# [17] = locus YER133W, strain GLC7, active compounds read low
# [18] = locus YFL009W, strain cdc4, active compounds read low
# [19] = locus YFL029C, strain CAK1, active compounds read low
# [20] = locus YFR003C, strain YPI1, active compounds read low
# [21] = locus YFR019W, strain FAB1, active compounds read low
# [22] = locus YFR028C, strain CDC14, active compounds read low
# [23] = locus YGR040W, strain KSS1, active compounds read low
# [24] = locus YGR052W, strain FMP48, active compounds read low
# [25] = locus YGR092W, strain DBF2, active compounds read low
# [26] = locus YHR030C, strain SLT2, active compounds read low
# [27] = locus YHR079C, strain IRE1, active compounds read low
# [28] = locus YHR082C, strain KSP1, active compounds read low
# [29] = locus YHR205W, strain SCH9, active compounds read low
# [30] = locus YIL147C, strain SLN1, active compounds read low
# [31] = locus YJL095W, strain BCK1, active compounds read low
# [32] = locus YJL128C, strain PBS2, active compounds read low
# [33] = locus YJL157C, strain FAR1, active compounds read low
# [34] = locus YJR016C, strain ILV3, active compounds read low
# [35] = locus YJR066W, strain TOR1 (second series), active compounds read low
# [36] = locus YJR066W, strain TOR1, active compounds read low
# [37] = locus YKL048C, strain ELM1, active compounds read low
# [38] = locus YKL067W, strain YNK1, active compounds read low
# [39] = locus YKL101W, strain HSL1, active compounds read low
# [40] = locus YKL193C, strain SDS22, active compounds read low
# [41] = locus YKL203C, strain TOR2, active compounds read low
# [42] = locus YLR113W, strain HOG1, active compounds read low
# [43] = locus YLR133W, strain CKI1, active compounds read low
# [44] = locus YLR403W, strain SFP1, active compounds read low
# [45] = locus YML070W, strain DAK1, active compounds read low
# [46] = locus YMR001C, strain CDC5, active compounds read low
# [47] = locus YMR205C, strain PFK2 (second series), active compounds read low
# [48] = locus YMR277W, strain FCP1, active compounds read low
# [49] = locus YNL006W, strain LST8, active compounds read low
# [50] = locus YNL020C, strain ARK1, active compounds read low
# [51] = locus YNL161W, strain CBK1, active compounds read low
# [52] = locus YNL183C, strain NPR1, active compounds read low
# [53] = locus YNL207W, strain RIO2, active compounds read low
# [54] = locus YNL222W, strain SSU72, active compounds read low
# [55] = locus YNL307C, strain MCK1 (second series), active compounds read low
# [56] = locus YOL078W, strain AVO1, active compounds read low
# [57] = locus YOL136C, strain PFK27, active compounds read low
# [58] = locus YOR061W, strain CKA2, active compounds read low
# [59] = locus YOR119C, strain RIO1, active compounds read low
# [60] = locus YOR231W, strain MKK1, active compounds read low
# [61] = locus YOR329C, strain SCD5, active compounds read low
# [62] = locus YPL031C, strain PHO85, active compounds read low
# [63] = locus YPL153C, strain RAD53, active compounds read low
# [64] = locus YPL204W, strain HRR25, active compounds read low
# [65] = locus YPL209C, strain IPL1, active compounds read low
# [66] = locus YPL256C, strain CLN2, active compounds read low
# [67] = locus YPR025C, strain CCL1, active compounds read low
# [68] = locus YPR106W, strain ISR1, active compounds read low
# [69] = locus YPR111W, strain DBF20, active compounds read low
# [70] = strain NNK1, active compounds read low
# [71] = strain TSCII, active compounds read low
compound,measurement,setting,value
O=S(=O)(Nc1cccc(CCc2ccccn2)c1)c1cc(Cl)c(Cl)cc1Cl,normalized growth,[1],0.982
same,normalized growth,[2],0.977
same,normalized growth,[3],0.985
same,normalized growth,[4],0.983
same,normalized growth,[5],0.966
same,normalized growth,[6],0.981
same,normalized growth,[7],0.987
same,normalized growth,[8],0.973
same,normalized growth,[9],0.983
same,normalized growth,[10],0.976
same,normalized growth,[11],0.967
same,normalized growth,[12],0.977
same,normalized growth,[13],0.979
same,normalized growth,[14],0.986
same,normalized growth,[15],0.988
same,normalized growth,[16],0.995
same,normalized growth,[17],1
same,normalized growth,[18],0.989
same,normalized growth,[19],0.976
same,normalized growth,[20],0.981
same,normalized growth,[21],0.987
same,normalized growth,[22],0.973
same,normalized growth,[23],0.98
same,normalized growth,[24],1.08
same,normalized growth,[25],1
same,normalized growth,[26],1.15
same,normalized growth,[27],1.01
same,normalized growth,[28],1.08
same,normalized growth,[29],0.963
same,normalized growth,[30],0.985
same,normalized growth,[31],1.02
same,normalized growth,[32],0.942
same,normalized growth,[33],0.98
same,normalized growth,[34],0.981
same,normalized growth,[35],0.963
same,normalized growth,[36],1.08
same,normalized growth,[37],0.97
same,normalized growth,[38],0.979
same,normalized growth,[39],0.959
same,normalized growth,[40],0.984
same,normalized growth,[41],1.05
same,normalized growth,[42],0.883
same,normalized growth,[43],0.965
same,normalized growth,[44],0.983
same,normalized growth,[45],0.95
same,normalized growth,[46],0.987
same,normalized growth,[47],0.971
same,normalized growth,[48],0.991
same,normalized growth,[49],0.992
same,normalized growth,[50],0.969
same,normalized growth,[51],0.978
same,normalized growth,[52],1.04
same,normalized growth,[53],0.985
same,normalized growth,[54],0.976
same,normalized growth,[55],0.961
same,normalized growth,[56],0.974
same,normalized growth,[57],0.952
same,normalized growth,[58],0.978
same,normalized growth,[59],1.06
same,normalized growth,[60],0.951
same,normalized growth,[61],0.983
same,normalized growth,[62],0.992
same,normalized growth,[63],0.965
same,normalized growth,[64],0.991
same,normalized growth,[65],0.976
same,normalized growth,[66],0.945
same,normalized growth,[67],0.984
same,normalized growth,[68],0.965
same,normalized growth,[69],0.955
same,normalized growth,[70],0.992
same,normalized growth,[71],0.978
O=S(=O)(Nc1cccc2cccnc12)c1cc(Cl)c(Cl)cc1Cl,normalized growth,"locus YAL013W, strain DEP1, active compounds read low",0.773 (active)
same,normalized growth,"locus YBR229C, strain ROT2, active compounds read low",0.672 (active)
same,normalized growth,"locus YCL061C, strain MRC1, active compounds read low",0.804 (active)
same,normalized growth,[8],1.02
same,normalized growth,"locus YDR150W, strain NUM1, active compounds read low",1.04
same,normalized growth,"locus YEL061C, strain CIN8, active compounds read low",0.644 (active)
same,normalized growth,"locus YGR078C, strain PAC10, active compounds read low",0.855 (active)
same,normalized growth,[26],0.635 (active)
same,normalized growth,"locus YHR087W, strain rtc3, active compounds read low",0.517 (active)
same,normalized growth,"locus YJR043C, strain POL32, active compounds read low",0.947
same,normalized growth,"locus YJR075W, strain HOC1, active compounds read low",0.819 (active)
same,normalized growth,"locus YKL190W, strain CNB1, active compounds read low",0.652 (active)
same,normalized growth,"locus YLR039C, strain RIC1, active compounds read low",0.627 (active)
same,normalized growth,"locus YLR058C, strain SHM2 (second series), active compounds read low",0.951
same,normalized growth,"locus YLR085C, strain ARP6, active compounds read low",0.583 (active)
same,normalized growth,"locus YLR262C, strain YPT6, active compounds read low",0.716 (active)
same,normalized growth,"locus YML094W, strain GIM5, active compounds read low",0.761 (active)
same,normalized growth,"locus YMR219W, strain ESC1, active compounds read low",0.863 (active)
same,normalized growth,"locus YMR263W, strain SAP30, active compounds read low",0.853 (active)
same,normalized growth,"locus YNL153C, strain GIM3, active compounds read low",0.845 (active)
same,normalized growth,"locus YNL298W, strain CLA4 (second series), active compounds read low",0.724 (active)
same,normalized growth,"locus YNL322C, strain KRE1, active compounds read low",0.967
same,normalized growth,"locus YNR030W, strain Alg12, active compounds read low",0.773 (active)
same,normalized growth,"locus YOL006C, strain TOP1, active compounds read low",0.169 (active)
same,normalized growth,"locus YPL055C, strain LGE1, active compounds read low",0.635 (active)
same,normalized growth,"locus YPL241C, strain CIN2, active compounds read low",0.635 (active)
same,normalized growth,"locus YPR135W, strain CTF4, active compounds read low",0.807
O=S(=O)(Nc1cccc2nsnc12)c1cc(Cl)sc1Cl,normalized growth,[1],0.948
same,normalized growth,[2],0.961
same,normalized growth,[3],0.957
same,normalized growth,[4],0.96
same,normalized growth,[5],0.962
same,normalized growth,[6],0.961
same,normalized growth,[7],0.961
same,normalized growth,[8],0.962
same,normalized growth,[9],0.961
same,normalized growth,[10],0.969
same,normalized growth,[11],0.956
same,normalized growth,[12],0.955
same,normalized growth,[13],0.95
same,normalized growth,[14],0.947
same,normalized growth,[15],0.983
same,normalized growth,[16],0.944
same,normalized growth,[17],0.938
same,normalized growth,[18],0.947
same,normalized growth,[19],0.952
same,normalized growth,[20],0.958
same,normalized growth,[21],0.938
same,normalized growth,[22],0.96
same,normalized growth,[23],0.971
same,normalized growth,[24],1.08
same,normalized growth,[25],0.87
same,normalized growth,[26],0.871
same,normalized growth,[27],0.905
same,normalized growth,[28],0.981
same,normalized growth,[29],0.933
same,normalized growth,[30],0.953
same,normalized growth,[31],0.904
same,normalized growth,[32],0.953
same,normalized growth,[33],0.967
same,normalized growth,[34],0.951
same,normalized growth,[35],0.95
same,normalized growth,[36],0.953
same,normalized growth,[37],0.916
same,normalized growth,[38],0.954
same,normalized growth,[39],0.955
same,normalized growth,[40],0.961
same,normalized growth,[41],1.02
same,normalized growth,[42],0.887
same,normalized growth,[43],0.96
same,normalized growth,[44],0.942
same,normalized growth,[45],0.947
same,normalized growth,[46],0.959
same,normalized growth,[47],0.962
same,normalized growth,[48],0.96
same,normalized growth,[49],0.959
same,normalized growth,[50],0.953
same,normalized growth,[51],0.962
same,normalized growth,[52],0.979
same,normalized growth,[53],0.957
same,normalized growth,[54],0.958
same,normalized growth,[55],0.933
same,normalized growth,[56],0.957
same,normalized growth,[57],0.94
same,normalized growth,[58],0.943
same,normalized growth,[59],1.09
same,normalized growth,[60],0.954
same,normalized growth,[61],0.961
same,normalized growth,[62],0.982
same,normalized growth,[63],0.994
same,normalized growth,[64],0.999
same,normalized growth,[65],0.96
same,normalized growth,[66],0.884
same,normalized growth,[67],0.956
same,normalized growth,[68],0.964
same,normalized growth,[69],0.947
same,normalized growth,[70],0.969
same,normalized growth,[71],0.953
